NPSR antag: qHTS Assay for Antagonists of the Neuropeptide S Receptor: cAMP Signal Transduction | AID 1461, 2008 | CHO-NPSR cells, cAMP TR-FRET, antagonist mode | Q6W5P4 | 220,000 tested, 1% active | Potency, µM (titrated, usually from 38.3 µM), inactives show at the highest dose activity change, negative = inhibition, hits mostly inhibitors; also: nearly all actives have a fitted effect of over 50% in size
Target sequence (Q6W5P4 whole entry, looked up): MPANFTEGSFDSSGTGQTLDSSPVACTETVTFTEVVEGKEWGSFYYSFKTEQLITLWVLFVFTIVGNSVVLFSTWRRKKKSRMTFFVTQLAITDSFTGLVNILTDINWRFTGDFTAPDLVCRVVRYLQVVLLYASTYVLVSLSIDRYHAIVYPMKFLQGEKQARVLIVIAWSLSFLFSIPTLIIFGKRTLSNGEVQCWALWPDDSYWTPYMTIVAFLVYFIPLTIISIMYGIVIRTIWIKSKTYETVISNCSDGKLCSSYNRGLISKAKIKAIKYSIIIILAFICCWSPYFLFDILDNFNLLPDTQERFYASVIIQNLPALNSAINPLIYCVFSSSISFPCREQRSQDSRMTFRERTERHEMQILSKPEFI
ERK EGF inh: qHTS Assay for Inhibitors of the ERK Signaling Pathway using a Homogeneous Screening Assay; Stimulation with EGF. HEK293-V1b, EGF-stimulated phospho-ERK AlphaScreen. Potency, µM (doses to about 11.5 µM), inactives show top-dose activity change, negative = inhibition, most hits filed as inhibitors. 130,000 tested, 0.41% active;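 also: plate controls were stimulated vehicle wells for no effect and unstimulated vehicle basal for full effect; nearly all actives have a fitted effect of over 55% in size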
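Concentration-response of compounds against EGF-driven ERK phosphorylation in V1b-expressing HEK293 cells; 30 min preincubation, 5 min EGF, AlphaScreen detection; Normalized to DMSO basal and 25 nM EGF.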
* = called active by the depositor; [ ] = another dose, or the depositor's remark. Shown is part of a subset that was picked to be rich in hits. Calls follow the shape of the dose curve; as a rule, active = well fitted curve in the direction sought with a large enough effect; inconclusive = small, poorly fitted or top-dose-only effect, or another doubt; inactive = no such curve, though single readings can be large; an effect the other way counts as inactive or inconclusive. Unless noted, % is scaled to controls: 0 for no effect and ±100 for the full control effect; potency is read from the fitted curve at half-maximal effect.

For CN(C)c1ccc(/C=C2/C(=O)Nc3ccccc32)cc1 the results were ERK EGF inh -2%.
CCOC(=O)C(=O)C1(C(=O)OCC)Oc2cc(OC)cc(OC)c2C(=O)C1c1ccccc1 (configuration not stated) was read as ERK EGF inh 16%.
Screening COc1ccccc1N1CCN(/N=C/C=C\c2ccccc2[N+](=O)[O-])CC1 returned NPSR antag -25% and ERK EGF inh 25µM*.
For Cc1noc(C)c1CSc1nc2sc(C)c(C)c2c(=O)n1-c1ccccc1 the results were NPSR antag -19%[46.1 µM].
`CC(C)Cn1nnnc1S(=O)(=O)CCc1ccccc1` gave ERK EGF inh -2%.
For O=C(/C=C/c1ccco1)NC(=S)Nc1nc(-c2ccc3ccccc3c2)cs1 the results were NPSR antag 1.3µM* and ERK EGF inh 0%.
Screening O=[N+]([O-])c1ccc(-c2nc(-c3ccc(F)cc3)c(-c3ccncc3)[nH]2)cc1 returned NPSR antag 7.9µM* and ERK EGF inh inconclusive.
For Cc1ccc(CNc2ncnc3cc(Cl)ccc23)o1 the results were NPSR antag 7%[46.1 µM].
c1ccc(Nc2cccc3c(Nc4ccccc4)cccc23)cc1 was read as NPSR antag -36% and ERK EGF inh -1%[57.5 µM].
For COc1ccccc1C(c1c(N)n(C)c(=O)n(C)c1=O)C(C)[N+](=O)[O-] (configuration not stated) the results were NPSR antag 4% and ERK EGF inh -3%[57.5 µM].
Screening N=c1c2c(-c3ccccc3)c(-c3ccccc3)n(Cc3ccco3)c2ncn1Cc1ccco1 returned NPSR antag 10µM*.
Screening CCCCC[C@H](O)/C=C/C=C/C/C=C\CCCC(=O)O returned ERK EGF inh -16%.
Screening CC1(O)/C=C\C=C(\CO)C2CC(C)(C)C2(O)CC1 (configuration not stated) returned ERK EGF inh 2%.
COc1ccc(C2c3ccc4ccccc4c3Oc3ncn(CCN4CCOCC4)c(=N)c32)cc1OC (configuration not stated) was read as NPSR antag 57% and ERK EGF inh -3%[57.5 µM].
CC(=O)Nc1sc(N)nc1-c1ccccc1 was read as NPSR antag -14%[46.1 µM].
Screening COc1ccc(/C=C/c2cc(OC)c(OC)cc2CC[N+](C)(C)C)cc1 returned ERK EGF inh -8%.
CC1=CC(=O)[C@@H]2C[C@H]1C2(C)C was read as ERK EGF inh -8%.
For COc1ccccc1OCCN1CSC(=S)N(C)C1 the results were NPSR antag 3.2µM* and ERK EGF inh 0%.
Screening CCCC(=O)O[C@]1(C(=O)CCl)[C@@H](C)C[C@H]2[C@@H]3CCC4=CC(=O)C=C[C@]4(C)[C@@]3(F)C(=O)C[C@@]21C returned NPSR antag 3.2µM* and ERK EGF inh -11%[57.5 µM].
Screening CCN(CC)c1ccc(/C=N/N2CCN(Cc3ccccc3)CC2)cc1 returned NPSR antag -46% and ERK EGF inh 28µM*.
`CO[C@]12C(COC(N)=O)C3=C(C(=O)C(C)=C(N)C3=O)N1CC1NC12` (some centres not stated) gave ERK EGF inh 23%.
For COc1cccc(Cn2c(=O)c(-c3cccc(C#N)c3)nc3cnc(Nc4ccccc4)nc32)c1 the results were ERK EGF inh -4%.
`COc1ccc(/C=C2\SC(=O)N(CC(=O)NNC(=O)c3ccccc3O)C2=O)cc1` gave NPSR antag 0% and ERK EGF inh inconclusive.
`NC(=S)NCCCC(N)C(=O)O` (configuration not stated) gave NPSR antag 1%[46.1 µM] and ERK EGF inh 3%.
For NNC(=O)c1sc2cc(C(F)(F)F)cnc2c1-c1cccs1 the results were NPSR antag -8% and ERK EGF inh -10%[57.5 µM].
For Cc1nn(-c2ccc(Cl)cc2)c(=O)c2ccccc12 the results were NPSR antag -33% and ERK EGF inh 4%.
CC(=O)c1sc(N/N=C\c2ccccc2O)nc1C was read as NPSR antag 1.6µM* and ERK EGF inh -7%.
CCCCNc1c2c(nc3c(-c4ccccc4)c(C)nn13)CCC2 was read as NPSR antag 10µM*.
COc1ccc2c(c1)C(=O)[C@H](OC(=O)NS(=O)(=O)c1ccc(C)cc1)[C@@H](c1ccc(OC)c(Br)c1)O2 was read as ERK EGF inh 1%.
c1coc(CN(Cc2ccco2)c2ncnc3c2oc2ccccc23)c1 was read as NPSR antag inconclusive and ERK EGF inh 18µM*.
`O=C(NC1CC1)c1cc(=O)c2ccccc2o1` gave NPSR antag -1%[46.1 µM].
CCCc1sc(N/N=C/c2ccccn2)nc1-c1ccc(F)cc1 was read as NPSR antag 10µM* and ERK EGF inh 2%.
For COc1cccc(Nc2ncnc3ccccc23)c1 the results were NPSR antag 4%[46.1 µM].
`C/C(=N\Nc1ccc(Cl)c(C(=O)O)c1)c1ccccn1` gave NPSR antag 11% and ERK EGF inh -2%[57.5 µM].
O=C(Nc1cccc(F)c1)N1CC[C@@]2(CCCN(C(=O)c3ccncc3)C2)C1 was read as ERK EGF inh -7%.
For O=C(Nc1ccc(-c2csc(Nc3cccc(C(F)(F)F)c3)n2)cc1)c1cc([N+](=O)[O-])cc(C(F)(F)F)c1 the results were NPSR antag 10µM* and ERK EGF inh 7%[57.5 µM].
For CCc1cccc(C)c1NC(=S)NCC1CCN(c2ccc(OC)cc2)C1 (configuration not stated) the results were NPSR antag -50% and ERK EGF inh 10µM*.
COC(=O)c1ccc(/C=N/Nc2nc(C)c(C)s2)cc1 was read as NPSR antag 7% and ERK EGF inh -1%[57.5 µM].
O=[N+]([O-])c1ccc(Nc2c3ccccc3nc3ccccc23)cc1 was read as NPSR antag 6.3µM* and ERK EGF inh inconclusive.
Screening CCOCCCNc1nc2c(C)cccn2c(=O)c1/C=C1\SC(=S)N(CC(C)C)C1=O returned NPSR antag -1%[46.1 µM].
Screening O=C(NNc1ccc(C(F)(F)F)cc1[N+](=O)[O-])c1ccc(NS(=O)(=O)c2ccc(F)cc2)cc1 returned NPSR antag 10µM* and ERK EGF inh 9%.
For CCCn1c(-c2ccc(F)cc2)nc2c(NCCCN3CCOCC3)nc(C)nc21 the results were ERK EGF inh 3%.
Screening CC(=O)O[C@@]1(C(C)=O)CCC2C3C=C(Cl)C4=CC(=O)CC[C@]4(C)C3CC[C@]21C (some centres not stated) returned ERK EGF inh 12%.
For O=C(Nc1ccccc1)c1sc2cc(C(F)(F)F)cnc2c1-c1cccs1 the results were NPSR antag 10µM*.
Screening COC(=O)/C(Cc1cc(Br)c(OC)c(Br)c1O)=N/O returned ERK EGF inh -3%.
For CCCCCC(=O)/C=C/[C@H]1[C@H](O)CC(=O)[C@@H]1C/C=C\CCCC(=O)O the results were ERK EGF inh -2%.
`Cc1ccnc(Nc2nc3ccccc3o2)n1` gave NPSR antag 6%[46.1 µM].
CC1=C2C(=COC(C)C2C)C(=O)C(C(=O)O)=C1O (configuration not stated) was read as ERK EGF inh 9%.
CCc1nnc(NC(=O)CSc2nc(-c3ccc(F)cc3)cc(-c3ccccc3)c2C#N)s1 was read as NPSR antag 7.9µM*.
COc1ccc(N=C2SCC(=O)N2c2ccc(OC)cc2)cc1 was read as NPSR antag 0%[46.1 µM].
`Cc1cc(C)n(CC(O)Cn2c3ccc(Cl)cc3c3cc(Cl)ccc32)c(=O)n1` (configuration not stated) gave NPSR antag -20%[46.1 µM].

Source: PubChem (National Center for Advancing Translational Sciences (NCATS))
